KLF5 inh – inhibitors of KLF5 expression | DLD-1 KLF5 promoter-luciferase reporter, luminescence | 290,000 tested, 0.23% active | AID 1700 | inhibition, % at 5 µM;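 active = inhibition above a per-plate limit of that plate's mean compound inhibition plus 3 SD, cut at about 60% in these data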;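 note: 0% = DMSO wells and 100% = LY294002 at 200 µM; higher means less KLF5 promoter-driven luciferase light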
DNA FID counter – displaces DNA intercalator in HCV helicase counter-screen; DNA fluorescent intercalator displacement, fluorescence; inhibition, % at 7.9 µM; 290,000 tested, 0.17% active; in the data active = inhibition above about 37%;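 note: 0% = vehicle and 100% = reference compound; higher means more ethidium bromide displaced from hairpin DNA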
GPR7 antagonist – antagonists of human GPR7 (neuropeptides B/W receptor 1); GPR7-expressing cells, fluorescence antagonist assay; inhibition, % at 4.4 µM; 290,000 tested, 1.1% active; AID 1861; in the data active = inhibition above about 16%, passing the limit was not always enough;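 note: cells stimulated with the agonist NPW; 0% = agonist with vehicle and 100% = vehicle without agonist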
Target sequence (P48145 whole entry, looked up): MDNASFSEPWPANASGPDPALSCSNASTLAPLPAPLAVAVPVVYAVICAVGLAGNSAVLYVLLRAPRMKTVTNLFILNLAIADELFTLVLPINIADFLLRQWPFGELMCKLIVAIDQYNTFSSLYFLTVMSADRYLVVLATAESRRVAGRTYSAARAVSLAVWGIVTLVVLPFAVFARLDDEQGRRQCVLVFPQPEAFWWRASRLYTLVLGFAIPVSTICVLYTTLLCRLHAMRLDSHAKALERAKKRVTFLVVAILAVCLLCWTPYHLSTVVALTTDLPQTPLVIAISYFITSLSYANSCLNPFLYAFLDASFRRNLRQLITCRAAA
IEC-6 tox – IEC-6 cytotoxicity, counter-screen for KLF5 inhibitors | AID 1825 | luminescence viability | inhibition, % at 5 µM | 290,000 tested, 0.78% active; in the data active = inhibition above about 22%;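 note: 0% = plate median of test compound wells and 100% = cytotoxic reference compound wells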
Ba/F3 V617F tox – loss of viability in JAK2V617F-driven Ba/F3 cells. Ba/F3 EpoR-JAK2V617F viability, ATP luminescence. inhibition, % at 5.6 µM. 220,000 tested, 1.1% active. AID 1446;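 active = inhibition above the campaign mean plus 3 SD over all tested compounds, cut at about 24% in these data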;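 note: cytokine-independent growth of Ba/F3 cells driven by EpoR plus mutant JAK2; 0% = DMSO-treated cells and 100% = JAK inhibitor I control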
BaF3 parental – parental Ba/F3 viability inhibition as JAK2V617F counter-screen. CellTiter-Glo ATP luminescence. inhibition, % at 5.6 µM. 220,000 tested, 1.1% active. AID 1486;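 active = inhibition above a per-campaign cutoff, the mean inhibition of all tested compounds plus 3 SD, cut at about 27% in these data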;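 note: 0% = DMSO wells and 100% = JAK Inhibitor I control wells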
Numbers without * were called inactive; / = no result shown. Sampled rows, rich in hits. Any-hit rate of the full collection: about 2.6%.

SMILES	KLF5 inh	DNA FID counter	GPR7 antagonist	IEC-6 tox	Ba/F3 V617F tox	BaF3 parental
O=C(OCc1c(Cl)cccc1Cl)c1cccnc1Cl	-2.9	-6.7	5.6	0.0	-3.9	26.6
Cc1cc(Sc2nnc(/N=C/N(C)C)s2)c2ccccc2n1	-7.0	-17.7	-3.4	11.0	90.4*	73.3*
Cc1cc(C)cc(C(=O)OCC(=O)NCc2cccs2)c1	26.9	-17.6	26.4*	3.4	-4.2	1.8
CN(C)CCCNC(=O)/C(=C\c1ccc(-c2cccc([N+](=O)[O-])c2)o1)NC(=O)c1ccccc1	-22.9	44.1*	-0.4	0.1	1.0	8.8
O=C(C1CCN(S(=O)(=O)c2cccc3cccnc23)CC1)N1CCN(c2ccc(Cl)cc2)CC1	-10.1	-46.9	17.3*	0.8	2.2	10.2
Cc1ccc(NC(=O)C[n+]2cc(-c3ccc(C)cc3)n3c2CCC3)cc1	-6.6	23.3	-8.4	-4.1	-4.0	-1.1
c1ccc(N/N=C(\Cc2nc3ccccc3[nH]2)c2ccccc2)cc1	-44.0	-0.9	-9.0	3.8	-0.6	8.6
Cc1nc(-c2cc(-c3nc(-c4cc(C(F)(F)F)cc(C(F)(F)F)c4)no3)no2)cs1	-20.4	-0.9	-2.5	-0.9	-5.2	-1.4
CN(C)CCCNc1nc(-c2ccc(Cl)cc2)nc2ccccc12	-5.3	54.2*	12.5	13.7	/	/
C#CCOCCOCCOCCNc1nc(N2CCN(C(=O)[C@H](Cc3cc4ccccc4[nH]3)n3cc(C(N)CC(C)C)nn3)CC2)nc(N2CCN(C(=O)[C@H](CCC(=O)O)n3cc(C(N)[C@H](C)CC)nn3)CC2)n1 (some centres not stated)	-18.9	23.8	0.1	6.8	1.3	-1.4
C=CCNC1=C(Cl)C(=O)c2ccccc2C1=O	-26.4	7.8	-1.8	26.7*	0.4	1.0
C/C(Cl)=C\Cn1c(O)c(N=NC(N)=S)c2cc(Br)ccc21	-8.0	4.9	5.8	30.3*	3.8	3.8
CCOc1ccc2ccccc2c1C(=O)N1CCN(c2ccccc2)CC1	34.8	-36.9	19.8*	24.6*	46.3*	42.4*
CCC(O)C1CCN(C(=O)c2cc(COc3ccc4ncccc4c3)on2)CC1 (configuration not stated)	41.6	-40.7	12.7	13.7	47.5*	67.6*
COc1ccc(CCNC(=O)c2ccc(NS(=O)(=O)c3ccc4[nH]c(=O)[nH]c4c3)cc2)cc1OC	-12.8	-12.9	-3.8	-0.5	/	/
Cc1ccc(-c2c[n+](CC(=O)Nc3nc(-c4ccc(F)cc4)cs3)c3n2CCC3)cc1	3.8	44.4*	-1.4	8.8	7.0	4.9
CCC(=O)OCCn1c(Br)nc2c1c(=O)[nH]c(=O)n2C	-2.1	0.8	-1.2	-1.8	-0.4	2.1
CN1CCN(Cc2nc3ccccc3c(=O)n2Cc2nc(-c3ccc4ccccc4c3)cs2)CC1	-19.1	22.8	11.4	20.2	101.8*	9.8
Cc1ccc(OCC(=O)NNC(=S)NC(=O)C2CCCCC2)c(C)c1	-24.7	-25.7	-6.4	3.3	/	/
CC(=O)Nc1ccc(/C=N\NC(=O)CNS(=O)(=O)c2ccc([N+](=O)[O-])cc2)cc1	1.5	9.1	11.9	-2.9	-2.8	2.0
CC1CCCC(NCC(O)COC(c2ccc(F)cc2)c2ccc(F)cc2)C1C (configuration not stated)	-14.3	46.5*	56.5*	4.7	12.6	47.4*
CCCC(=O)NC(c1ccco1)c1cc(Cl)c2cccnc2c1O (configuration not stated)	-17.4	-11.2	1.9	4.8	7.0	3.6
COc1ccc(C(=O)Nc2cccc3ccccc23)cc1	-80.7	-5.6	9.7	-0.6	/	/
CCCCCCCCSc1nnc(/N=C/N(C)C)s1	-19.4	-20.8	-9.0	-5.2	-6.5	2.3
C#CC(=O)N(c1ccc(OC)cc1OC)C(C(=O)NC1CCCC1)c1cccs1 (configuration not stated)	7.1	-22.2	2.5	102.3*	100.9*	26.6*
SMILES	KLF5 inh	DNA FID counter	GPR7 antagonist	IEC-6 tox	Ba/F3 V617F tox	BaF3 parental
CCOC(=O)Cc1csc(NC(=O)COc2ccc(OC)cc2)n1	-57.3	-15.8	-8.1	-5.1	-4.0	2.8
COc1ccc(-c2cc(C(=O)OCC(=O)N(C)C)c3ccccc3n2)cc1	-5.4	-22.3	17.8*	5.3	0.1	2.0
Cn1cc([N+](=O)[O-])c(C(=O)Nc2ccc(-c3nc4ccccc4[nH]3)cc2)n1	-60.8	9.2	-0.1	24.8*	4.1	1.2
CCOC(=O)N1CCN(C(=O)CS(=O)Cc2nc(-c3cccc(C)c3)oc2C)CC1 (configuration not stated)	-36.5	-36.4	-8.2	-0.5	-2.2	8.1
Cc1ccc(-c2ccc(/C=C3\SC(N4CCOCC4)=NC3=O)o2)cc1	-24.4	-23.4	-11.1	101.8*	-3.3	11.2
Cc1[nH]n(-c2ccccc2)c(=O)c1C=Nc1cccc2cccnc12	7.0	1.8	3.6	23.1*	-1.2	5.0
CC1=NC(C)(C)Cc2ccccc21	-32.4	0.9	-7.3	7.0	4.2	6.6
CCCCOC(=O)Cn1c(=O)c2c(nc(Br)n2Cc2ccccc2)n(C)c1=O	-20.2	-16.5	-8.5	3.0	1.6	65.7*
CCOc1ccc(/C=N/NC(=O)C(=O)NCc2ccco2)cc1	10.6	-1.0	-6.1	-10.8	-1.8	6.3
Cc1cccc(NC(=S)N/N=C/c2cccc(O)c2)c1C	37.9	-7.2	-5.4	13.1	77.9*	51.5*
Nc1ccc(-c2nc3ccc([N+](=O)[O-])cc3[nH]2)cc1	-177.8	9.2	20.1*	1.8	6.5	10.8
Cc1nc2ccc(NC(=O)c3cc(S(=O)(=O)N(C)c4ccccc4)ccc3Cl)cc2s1	-29.6	-13.9	-3.4	3.9	43.4*	48.8*
CCOc1ccc(-c2nnn(CC(=O)NCc3ccc4c(c3)OCO4)n2)cc1	-0.3	-5.5	-14.6	6.7	-2.6	1.0
CCc1ccc(NC(=O)CSCCN2C(=O)c3ccccc3C2=O)cc1	-18.1	-9.3	0.5	-0.5	-3.1	1.3
Cc1cc(SCc2cccc([N+](=O)[O-])c2)nc(=O)[nH]1	-9.5	-18.4	4.8	-1.3	/	/
C#CCOCCOCCOCCNc1nc(N2CCN(C(=O)C(CCC(=O)O)n3cc(C(N)CC(C)C)nn3)CC2)nc(N2CCN(C(=O)C(Cc3cc4ccccc4[nH]3)n3cc(C(N)Cc4ccc(O)cc4)nn3)CC2)n1 (configuration not stated)	-4.8	15.2	-0.8	-0.2	-1.2	-1.6
Clc1ccccc1-c1nnc2sc(-c3ccncc3)nn12	-56.2	-4.6	6.2	5.9	2.8	5.4
CCCN(CCC)S(=O)(=O)c1ccc(Cl)c([N+](=O)[O-])c1	-16.9	0.6	42.5*	3.6	-4.2	0.4
Cc1nc(-c2cc(-c3nc(-c4ccc(C(F)(F)F)cc4)no3)no2)cs1	-4.4	-3.4	-9.3	1.3	-0.9	61.1*
CCN1CCc2c(C#N)c(NCc3ccccc3)nc(N(CC)CC)c2C1	-5.7	29.8	7.9	-11.3	18.7	49.7*
CCOC(=O)C1=C(C)N=C2SC(CC)C(=O)N2C1c1cccc(F)c1 (configuration not stated)	-19.3	-29.8	-18.5	2.3	7.1	5.1
C[N+](C)(C)CCN(Cc1ccc(Cl)cc1)c1ccccn1	-19.1	7.9	-15.6	4.3	33.4*	28.8*
CCOc1ccc(Cc2nc(N)nc(N)n2)cc1	-18.0	-5.7	-10.6	-5.6	-1.3	3.3

Screening results as filed in PubChem BioAssay.
